In the supplement of paper PMC12067093, “Discovery and optimisation of a covalent ligand for TRIM25 and its application to targeted protein ubiquitination” (Chemical Science, 2025):
Targets with the largest changes are over-represented here; the source holds about 21,000 in all.

Compound: Cc1cc(ccc1-c1ccccc1)C(=O)N1CCCN(CC1)C(=O)CCl [compound 10]
Test: probe-labelled cysteine peptide fold change vs DMSO (competition) (log2 fold change); higher = less target engagement (more negative = stronger competition)
Settings: THP-1, incubation time: 4 h
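Further: competitive profiling in live THP-1 cells: cysteine peptides tagged with an iodoacetamide desthiobiotin (IA-DTB) probe, intensity after compound treatment relative to DMSO-treated cells.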

TGS1_Q96RS0_357_ECPASGQSEPR (UniProt Q96RS0)
probe-labelled cysteine peptide fold change (10 µM): -0.00223
probe-labelled cysteine peptide fold change (50 µM): 0.216

STK11_Q15831_418_ACSASSK (UniProt Q15831)
Sequence of UniProt Q15831 (Q15831 whole entry, looked up): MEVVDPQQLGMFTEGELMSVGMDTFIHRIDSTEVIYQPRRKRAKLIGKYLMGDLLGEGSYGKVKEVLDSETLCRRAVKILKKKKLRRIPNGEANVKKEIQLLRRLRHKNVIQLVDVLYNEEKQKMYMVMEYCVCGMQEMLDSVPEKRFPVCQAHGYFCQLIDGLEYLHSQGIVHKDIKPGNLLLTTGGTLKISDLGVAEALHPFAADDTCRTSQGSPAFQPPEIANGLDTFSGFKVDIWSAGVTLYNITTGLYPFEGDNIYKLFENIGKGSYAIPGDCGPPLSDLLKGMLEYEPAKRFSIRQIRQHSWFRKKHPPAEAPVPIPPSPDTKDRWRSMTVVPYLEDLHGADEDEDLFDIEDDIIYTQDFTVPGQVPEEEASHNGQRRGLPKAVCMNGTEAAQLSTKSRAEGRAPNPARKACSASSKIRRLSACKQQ
probe-labelled cysteine peptide fold change (10 µM): -0.73
probe-labelled cysteine peptide fold change (50 µM): -1.42

SORL1_Q92673_752_LEGELVPCPLAEENEFILYAVR (UniProt Q92673)
probe-labelled cysteine peptide fold change (10 µM): 0.124
probe-labelled cysteine peptide fold change (50 µM): 0.148

SRP72_O76094_54_VVCLIQNGSFK (UniProt O76094)
Sequence of UniProt O76094 (O76094 whole entry, looked up): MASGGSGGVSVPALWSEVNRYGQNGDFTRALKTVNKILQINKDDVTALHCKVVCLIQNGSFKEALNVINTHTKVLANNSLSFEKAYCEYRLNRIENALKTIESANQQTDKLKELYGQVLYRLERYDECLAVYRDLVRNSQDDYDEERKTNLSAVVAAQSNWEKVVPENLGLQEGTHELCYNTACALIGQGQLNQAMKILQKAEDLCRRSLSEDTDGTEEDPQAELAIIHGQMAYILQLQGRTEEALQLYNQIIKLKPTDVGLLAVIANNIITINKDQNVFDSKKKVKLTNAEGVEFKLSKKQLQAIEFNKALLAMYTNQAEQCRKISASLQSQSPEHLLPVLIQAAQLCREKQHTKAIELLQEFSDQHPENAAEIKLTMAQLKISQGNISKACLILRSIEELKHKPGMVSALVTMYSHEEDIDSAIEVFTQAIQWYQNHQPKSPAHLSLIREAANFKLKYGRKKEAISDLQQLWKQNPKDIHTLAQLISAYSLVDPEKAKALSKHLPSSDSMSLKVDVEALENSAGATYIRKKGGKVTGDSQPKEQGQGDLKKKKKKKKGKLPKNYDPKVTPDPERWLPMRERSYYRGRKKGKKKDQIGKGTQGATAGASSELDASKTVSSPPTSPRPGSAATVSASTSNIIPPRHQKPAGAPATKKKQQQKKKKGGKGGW
probe-labelled cysteine peptide fold change (10 µM): 0.0906
probe-labelled cysteine peptide fold change (50 µM): -0.275

TNPO3_Q9Y5L0_580_ITECLSELCSVQVMALKK (UniProt Q9Y5L0)
Sequence of UniProt Q9Y5L0 (Q9Y5L0 whole entry, looked up): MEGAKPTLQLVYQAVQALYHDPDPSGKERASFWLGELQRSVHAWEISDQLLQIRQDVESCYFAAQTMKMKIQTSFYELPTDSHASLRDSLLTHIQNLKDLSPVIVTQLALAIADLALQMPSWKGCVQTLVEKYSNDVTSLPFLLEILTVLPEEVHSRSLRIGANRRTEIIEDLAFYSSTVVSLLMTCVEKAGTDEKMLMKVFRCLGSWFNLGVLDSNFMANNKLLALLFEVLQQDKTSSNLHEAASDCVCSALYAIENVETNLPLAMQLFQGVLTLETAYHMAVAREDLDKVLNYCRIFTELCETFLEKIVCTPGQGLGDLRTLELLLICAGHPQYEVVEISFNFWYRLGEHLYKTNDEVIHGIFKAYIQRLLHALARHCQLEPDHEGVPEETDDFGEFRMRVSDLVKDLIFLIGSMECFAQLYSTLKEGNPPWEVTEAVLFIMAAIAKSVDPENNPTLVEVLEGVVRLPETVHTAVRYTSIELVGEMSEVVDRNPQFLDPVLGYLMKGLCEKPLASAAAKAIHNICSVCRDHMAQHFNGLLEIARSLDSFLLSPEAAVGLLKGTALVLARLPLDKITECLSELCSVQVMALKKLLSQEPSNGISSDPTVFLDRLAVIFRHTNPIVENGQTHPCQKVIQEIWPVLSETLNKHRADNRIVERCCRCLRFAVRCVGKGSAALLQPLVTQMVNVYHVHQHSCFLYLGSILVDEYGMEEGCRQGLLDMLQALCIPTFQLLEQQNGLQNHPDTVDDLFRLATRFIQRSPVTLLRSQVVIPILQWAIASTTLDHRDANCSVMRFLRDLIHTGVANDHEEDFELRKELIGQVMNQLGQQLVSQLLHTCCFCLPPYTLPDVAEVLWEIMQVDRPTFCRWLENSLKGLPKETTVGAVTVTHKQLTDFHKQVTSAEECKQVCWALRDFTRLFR
probe-labelled cysteine peptide fold change (10 µM): -0.00843
probe-labelled cysteine peptide fold change (50 µM): -0.267

TFCP2_Q12800_72_ILPFQYVLCAATSPAVK (UniProt Q12800)
probe-labelled cysteine peptide fold change (10 µM): 0.339
probe-labelled cysteine peptide fold change (50 µM): 0.0755

TCF20_Q9UGU0_1918_YHYPCAIDADCLLHEENFSVR (UniProt Q9UGU0)
probe-labelled cysteine peptide fold change (10 µM): 0.317
probe-labelled cysteine peptide fold change (50 µM): 0.504

THOC2_Q8NI27_436_DVFNMFCYLGPHLSHDPILFAK (UniProt Q8NI27)
probe-labelled cysteine peptide fold change (10 µM): 0.0617
probe-labelled cysteine peptide fold change (50 µM): 0.215

SPECC1_Q5M775_578_ATEASAVEQTAESCEVQEMLK (UniProt Q5M775)
Sequence of UniProt Q5M775 (Q5M775 whole entry, looked up): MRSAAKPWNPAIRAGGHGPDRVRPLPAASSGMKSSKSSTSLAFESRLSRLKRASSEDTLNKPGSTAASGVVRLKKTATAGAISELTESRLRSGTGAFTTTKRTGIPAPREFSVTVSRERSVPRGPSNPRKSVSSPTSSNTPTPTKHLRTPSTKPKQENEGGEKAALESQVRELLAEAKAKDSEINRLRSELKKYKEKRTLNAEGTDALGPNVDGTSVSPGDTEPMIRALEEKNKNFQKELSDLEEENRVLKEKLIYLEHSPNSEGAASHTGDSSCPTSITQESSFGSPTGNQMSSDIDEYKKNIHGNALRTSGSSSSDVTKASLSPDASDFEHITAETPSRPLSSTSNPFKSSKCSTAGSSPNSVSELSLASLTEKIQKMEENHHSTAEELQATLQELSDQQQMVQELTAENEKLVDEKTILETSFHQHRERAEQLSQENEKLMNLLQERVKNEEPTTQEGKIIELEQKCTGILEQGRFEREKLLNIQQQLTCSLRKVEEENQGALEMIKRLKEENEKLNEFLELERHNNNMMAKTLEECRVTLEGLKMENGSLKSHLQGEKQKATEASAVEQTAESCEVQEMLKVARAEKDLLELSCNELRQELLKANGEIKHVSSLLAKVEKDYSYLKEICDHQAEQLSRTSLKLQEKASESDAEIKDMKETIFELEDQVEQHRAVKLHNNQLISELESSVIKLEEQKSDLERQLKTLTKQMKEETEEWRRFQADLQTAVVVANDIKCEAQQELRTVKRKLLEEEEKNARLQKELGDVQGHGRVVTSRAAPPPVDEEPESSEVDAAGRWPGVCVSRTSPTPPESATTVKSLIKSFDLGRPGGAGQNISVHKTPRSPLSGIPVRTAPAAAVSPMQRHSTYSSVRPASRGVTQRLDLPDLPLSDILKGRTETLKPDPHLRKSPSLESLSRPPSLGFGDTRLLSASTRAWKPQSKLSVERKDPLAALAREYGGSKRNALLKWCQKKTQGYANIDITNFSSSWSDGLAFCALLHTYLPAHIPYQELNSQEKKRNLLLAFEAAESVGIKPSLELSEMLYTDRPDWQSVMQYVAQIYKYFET
probe-labelled cysteine peptide fold change (10 µM): -0.116
probe-labelled cysteine peptide fold change (50 µM): -0.22

TBC1D15_Q8TC07_184_YVVLCESPQDKR (UniProt Q8TC07)
Sequence of UniProt Q8TC07 (Q8TC07 whole entry, looked up): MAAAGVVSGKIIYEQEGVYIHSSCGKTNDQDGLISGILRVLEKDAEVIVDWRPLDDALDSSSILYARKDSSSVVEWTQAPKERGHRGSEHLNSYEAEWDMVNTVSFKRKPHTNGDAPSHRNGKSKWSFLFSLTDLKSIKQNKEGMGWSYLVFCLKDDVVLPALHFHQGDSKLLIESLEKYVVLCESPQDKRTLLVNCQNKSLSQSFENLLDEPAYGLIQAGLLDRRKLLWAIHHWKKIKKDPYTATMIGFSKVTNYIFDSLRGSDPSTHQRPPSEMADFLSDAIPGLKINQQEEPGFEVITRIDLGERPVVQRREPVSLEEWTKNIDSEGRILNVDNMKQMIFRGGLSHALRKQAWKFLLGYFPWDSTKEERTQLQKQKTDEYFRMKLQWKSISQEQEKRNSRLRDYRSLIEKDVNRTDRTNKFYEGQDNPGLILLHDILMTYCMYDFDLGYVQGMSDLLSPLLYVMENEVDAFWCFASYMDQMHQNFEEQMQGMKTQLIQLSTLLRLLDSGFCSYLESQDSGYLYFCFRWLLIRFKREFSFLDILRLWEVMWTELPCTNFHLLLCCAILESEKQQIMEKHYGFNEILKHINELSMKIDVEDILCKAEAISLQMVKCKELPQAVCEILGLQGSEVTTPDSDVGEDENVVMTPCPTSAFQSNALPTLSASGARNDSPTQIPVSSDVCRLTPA
probe-labelled cysteine peptide fold change (10 µM): 0.0621
probe-labelled cysteine peptide fold change (50 µM): -0.0543

SP100_P23497_266+270_EMPCPLPCDEESPEAELHNHGIQINSCSVR (UniProt P23497)
Sequence of UniProt P23497 (P23497 whole entry, looked up): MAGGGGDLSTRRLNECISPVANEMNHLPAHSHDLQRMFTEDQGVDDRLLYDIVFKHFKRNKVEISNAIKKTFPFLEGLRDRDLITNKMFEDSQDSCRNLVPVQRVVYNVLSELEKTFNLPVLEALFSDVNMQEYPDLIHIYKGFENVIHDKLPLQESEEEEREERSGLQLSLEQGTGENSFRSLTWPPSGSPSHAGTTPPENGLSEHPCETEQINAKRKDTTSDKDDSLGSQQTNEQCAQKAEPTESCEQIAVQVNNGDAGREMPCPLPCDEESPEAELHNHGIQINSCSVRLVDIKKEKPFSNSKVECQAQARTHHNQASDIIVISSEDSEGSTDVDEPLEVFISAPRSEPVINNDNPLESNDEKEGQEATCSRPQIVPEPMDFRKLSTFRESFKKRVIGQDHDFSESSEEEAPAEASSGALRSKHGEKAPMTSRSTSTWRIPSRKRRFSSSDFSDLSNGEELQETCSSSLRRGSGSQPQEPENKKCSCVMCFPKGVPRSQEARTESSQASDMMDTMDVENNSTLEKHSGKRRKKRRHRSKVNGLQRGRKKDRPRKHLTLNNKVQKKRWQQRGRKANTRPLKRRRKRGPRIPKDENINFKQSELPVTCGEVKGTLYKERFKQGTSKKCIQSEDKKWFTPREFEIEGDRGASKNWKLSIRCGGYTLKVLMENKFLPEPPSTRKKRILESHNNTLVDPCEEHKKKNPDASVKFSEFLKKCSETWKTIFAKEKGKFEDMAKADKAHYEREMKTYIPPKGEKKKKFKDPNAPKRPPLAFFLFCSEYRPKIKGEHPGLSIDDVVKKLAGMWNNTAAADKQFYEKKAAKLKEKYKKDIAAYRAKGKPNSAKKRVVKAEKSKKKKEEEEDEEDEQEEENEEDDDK
probe-labelled cysteine peptide fold change (10 µM): -0.396
probe-labelled cysteine peptide fold change (50 µM): -1.25

STXBP3_O00186_114_AAYIYFTDFCPDNLFNK (UniProt O00186)
probe-labelled cysteine peptide fold change (10 µM): 0.0291
probe-labelled cysteine peptide fold change (50 µM): 0.184

STIP1_P31948_471_CMMAQYNR (UniProt P31948)
probe-labelled cysteine peptide fold change (10 µM): 0.271
probe-labelled cysteine peptide fold change (50 µM): -0.0499

TANC1_Q9C0D5_800_MDALSCFLIK (UniProt Q9C0D5)
probe-labelled cysteine peptide fold change (10 µM): -0.167
probe-labelled cysteine peptide fold change (50 µM): -1.29
